# Source: PubChem BioAssay (Tox21)
# Records with an inconclusive call do not appear. Entries that show only a call come without a potency. A number with no mark means an inactive call. Calls of active or inactive are those of the source. Calls follow the shape of the dose curve; as a rule, active = well fitted curve in the direction sought with a large enough effect in the repeat runs; inconclusive = weak or mixed curves; inactive = no such curve, though single readings can be large; an effect the other way counts as inactive or inconclusive.
# What was measured:
# [1] = qHTS RealTime-Glo MT Cell Viability Assay in HEK293 cells - 16 hour (AID 1224872); also: nearly all actives have a fitted effect of over 50% in size; also: potency is read from the fitted curve at half-maximal effect
# Method in brief: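 HEK293 cells seeded with NanoLuc/prosubstrate reagent, rested 5 h at 37 C, then dosed and kept at 37 C up to 40 h. Nonlytic real-time luminescence from viable cells read at 0, 8, 16, 24, 32 and 40 h.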
# [2] = qHTS RealTime-Glo MT Cell Viability Assay in HepG2 cells - 8 hour (AID 1224873); also: nearly all actives have a fitted effect of over 55% in size
# Method in brief: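 HepG2 cells (600/well) mixed with RealTime-Glo MT reagent, settled 5 h at 37 C/5% CO2 before compound addition. Nonlytic NanoLuc luminescence from viable-cell prosubstrate reduction read repeatedly during 40 h treatment at 37 C.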
# [3] = qHTS RealTime-Glo MT Cell Viability Assay in HEK293 cells - 40 hour (AID 1224874); details: RealTime-Glo luminescence; max response: active compounds read low; also: nearly all actives have a fitted effect of over 50% in size; also: potency is read from the fitted curve at half-maximal effect
# Method in brief: (§1)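 Luminescence readout at each listed time point; HEK293, 600 cells/well, RealTime-Glo MT reagent added with cells; compounds pinned (23 nL in DMSO) after 5 h at 37 C; continuous culture at 37 C.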
# [4] = A CellTox Green Cytotoxicity Assay to monitor cytotoxicity in HEK293 cells - 24 hour (AID 1224875); also: series mostly up to about 77 µM; nearly all actives have a fitted effect of over 45% in size
# Method in brief: (§2)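 Read-out: fluorescence of a cell-impermeant cyanine dye staining DNA of dead cells, proportional to cytotoxicity. HEK293, 600 cells/well with reagent, compound (23 nL DMSO) added after 5 h; reads at 0, 8, 16, 24, 32, 40 h.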
# [5] = A CellTox Green Cytotoxicity Assay to monitor cytotoxicity in HepG2 cells - 16 hour (AID 1224876); also: nearly all actives have a fitted effect of over 45% in size
# Method in brief: (§3)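 HepG2, 600 cells/well premixed w/ CellTox Green; 5 h settle, 37 C/5% CO2; pintool cpd add (DMSO); 37 C, 40 h; fluorescence read at 0, 8, 16, 24, 32, 40 h.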
# [6] = A CellTox Green Cytotoxicity Assay to monitor cytotoxicity in HepG2 cells - 24 hour (AID 1224878); also: nearly all actives have a fitted effect of over 45% in size
# Method in brief: as §3
# [7] = A CellTox Green Cytotoxicity Assay to monitor cytotoxicity in HepG2 cells - 40 hour (AID 1224879); also: nearly all actives have a fitted effect of over 40% in size
# Method in brief: as §3
# [8] = qHTS RealTime-Glo MT Cell Viability Assay in HEK293 cells - 0 hour (AID 1224880); also: top concentration of the series differs between compounds; nearly all actives have a fitted effect of over 45% in size
# Method in brief: as §1
# [9] = A CellTox Green Cytotoxicity Assay to monitor cytotoxicity in HEK293 cells - 32 hour (AID 1224881); also: nearly all actives have a fitted effect of over 40% in size
# Method in brief: as §2
# [10] = qHTS RealTime-Glo MT Cell Viability Assay in HepG2 cells - 32 hour (AID 1224877); also: nearly all actives have a fitted effect of over 55% in size
# Method in brief: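 HepG2 cells (600/well) were dispensed with RealTime-Glo reagents, incubated 5 h at 37 °C, then treated with compounds in DMSO for up to 40 h. Nonlytic NanoLuc luminescence reflecting viable cells was read at each stated time point.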
SMILES,Potency [1],outcome [2],max response [3] [%],outcome [4],outcome [5],outcome [6],Potency [7],Potency [8],outcome [9],Potency [10],Potency [3]
COCCOC[C@H](CC1(C(=O)NC2CCC(C(=O)O)CC2)CCCC1)C(=O)Oc1ccc2c(c1)CCC2 (stereo partly specified),inactive,inactive,5.36,inactive,inactive,inactive,inactive,inactive,inactive,,
C=COC(=O)C(C)(CC)CCC(C)C (stereo unspecified),inactive,inactive,0.193,inactive,inactive,,inactive,inactive,inactive,inactive,
OCCc1ccccn1,inactive,inactive,3.13,inactive,inactive,,inactive,inactive,inactive,inactive,
Nc1ccccn1,inactive,inactive,-3.82,inactive,inactive,inactive,inactive,inactive,inactive,,
CCN(Cc1ccccc1)c1ccccc1,19.3 µM (active),inactive,,inactive,inactive,,,inactive,,inactive,21.6 µM (active)
CC(C(=O)O)c1cccc(Oc2ccccc2)c1 (stereo unspecified),inactive,inactive,-2.21,inactive,inactive,,inactive,inactive,inactive,inactive,
O=C1NC(=O)C2CC=CCC12 (stereo unspecified),inactive,inactive,11.2,inactive,inactive,,inactive,inactive,inactive,inactive,
Cc1ccc(C(=O)Nc2ccc(S(=O)(=O)O)c3cc(S(=O)(=O)O)cc(S(=O)(=O)O)c23)cc1NC(=O)c1cccc(NC(=O)Nc2cccc(C(=O)Nc3cc(C(=O)Nc4ccc(S(=O)(=O)O)c5cc(S(=O)(=O)O)cc(S(=O)(=O)O)c45)ccc3C)c2)c1,inactive,inactive,4.78,inactive,inactive,inactive,inactive,inactive,inactive,,
CC[N+](CC)(CC)CCOc1cccc(OCC[N+](CC)(CC)CC)c1OCC[N+](CC)(CC)CC,inactive,inactive,2.7,inactive,inactive,inactive,inactive,inactive,inactive,,
CCN(CC#N)c1cccc(C)c1,inactive,inactive,13,inactive,inactive,inactive,inactive,inactive,inactive,,
O=S(=O)(O)c1cc(O)c(O)c(S(=O)(=O)O)c1,inactive,inactive,0.173,inactive,inactive,,inactive,inactive,inactive,inactive,
Clc1cc(Cl)c(Cl)nc1Cl,inactive,inactive,-11.7,inactive,inactive,,inactive,inactive,inactive,inactive,
